Laboratory results reported in PubChem BioAssay (NCI).
Compounds without any hit were thinned out: in the full panel of roughly 83,000, 20% have a hit.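 Growth was measured after 48 h exposure to one concentration of compound in 96-well plates. Values under 10 count as active.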 The source made the active and inactive calls.

Tests used:
Test in all cases: NCI-60 one-dose screen, 48 h (100 = growth as untreated, 0 = no growth, -100 = all killed)
Conditions in all cases: 10 µM
SK-MEL-2 melanoma = test system: SK-MEL-2 melanoma
SN12C renal = test system: SN12C renal
UO-31 renal = test system: UO-31 renal
TK-10 renal = test system: TK-10 renal
ACHN renal = test system: ACHN renal
CAKI-1 renal = test system: CAKI-1 renal
A498 renal = test system: A498 renal
CCRF-CEM leukemia = test system: CCRF-CEM leukemia
MOLT-4 leukemia = test system: MOLT-4 leukemia
RPMI-8226 leukemia = test system: RPMI-8226 leukemia
OVCAR-8 ovarian = test system: OVCAR-8 ovarian
OVCAR-5 ovarian = test system: OVCAR-5 ovarian
OVCAR-4 ovarian = test system: OVCAR-4 ovarian
SK-OV-3 ovarian = test system: SK-OV-3 ovarian
IGROV1 ovarian = test system: IGROV1 ovarian
OVCAR-3 ovarian = test system: OVCAR-3 ovarian
HS 578T breast = test system: HS 578T breast
NCI/ADR-RES ovarian = test system: NCI/ADR-RES ovarian
SR leukemia = test system: SR leukemia

Measured: growth

CCCCCCCCCCCCCCCC(=O)N1CCN(C)CC1
inactive: SK-MEL-2 melanoma 86.5% | SN12C renal 74.6% | UO-31 renal 40.5% | TK-10 renal 73.8% | ACHN renal 81.8% | CAKI-1 renal 69.9% | A498 renal 92.3% | CCRF-CEM leukemia 34.9% | MOLT-4 leukemia 61.4% | RPMI-8226 leukemia 71% | OVCAR-8 ovarian 86.3% | OVCAR-5 ovarian 86.3% | OVCAR-4 ovarian 87.6% | SK-OV-3 ovarian 84.9% | IGROV1 ovarian 52.3% | OVCAR-3 ovarian 86.8% | HS 578T breast 90.1% | NCI/ADR-RES ovarian 90.3%

CCOC(=O)c1ccc(N(C=O)CCC(=O)CCl)cc1
active: SN12C renal 7.96% | UO-31 renal -86.3% | TK-10 renal -18% | ACHN renal -37.4% | CAKI-1 renal -19.9% | CCRF-CEM leukemia -31.4% | MOLT-4 leukemia -13.7% | SR leukemia 5.14% | RPMI-8226 leukemia -20.4% | OVCAR-8 ovarian 3.69% | OVCAR-5 ovarian 4.98% | IGROV1 ovarian 2.75% | OVCAR-3 ovarian -5.41%
inactive: SK-MEL-2 melanoma 15.3% | OVCAR-4 ovarian 18.8% | SK-OV-3 ovarian 30.7% | HS 578T breast 33.2% | NCI/ADR-RES ovarian 21.4%

COc1ccc(-c2cn[nH]c2-c2cc(OC)c(OC)c(OC)c2)cc1
active: CCRF-CEM leukemia 6.38% | MOLT-4 leukemia 4.95% | SR leukemia 3.17% | RPMI-8226 leukemia 6.58% | OVCAR-3 ovarian -8.09%
inactive: SK-MEL-2 melanoma 29.2% | SN12C renal 26.3% | UO-31 renal 33% | TK-10 renal 58% | ACHN renal 20.7% | CAKI-1 renal 17.4% | OVCAR-8 ovarian 22.5% | OVCAR-4 ovarian 45% | SK-OV-3 ovarian 10.2% | IGROV1 ovarian 29.4% | HS 578T breast 23% | NCI/ADR-RES ovarian 27.1%

N#Cc1ncc(-c2cc(F)ccc2F)c(NC2CCCCCC2)n1
inactive: SK-MEL-2 melanoma 74.9% | SN12C renal 80.8% | UO-31 renal 81.5% | TK-10 renal 101% | ACHN renal 88.8% | CAKI-1 renal 88.2% | CCRF-CEM leukemia 81.3% | MOLT-4 leukemia 79.4% | SR leukemia 81.6% | RPMI-8226 leukemia 57.8% | OVCAR-8 ovarian 88.4% | OVCAR-5 ovarian 98.9% | OVCAR-4 ovarian 80.3% | SK-OV-3 ovarian 91.6% | IGROV1 ovarian 86% | OVCAR-3 ovarian 103% | HS 578T breast 58.2% | NCI/ADR-RES ovarian 91.2%
